rRNA inh HTS – inhibits bacterial ribosomal RNA function over humanized ribosomes; E. coli WT GFP vs humanized-ribosome RFP mutants, fluorescence, 24 h; active compounds read low; DMSO median 0, no signal -100; 1.6% of 350,000 active; GFP signal change (wild-type ribosome), % (test concentration not listed);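 active means significant combined selectivity score with lowered wild-type GFP, culture density cut under 30%, mutant RFP and density less affected; inactive means any of these conditions unmet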
AF4-AF9 inh – inhibitors of human MLL-AF4/AF9 interaction | AlphaScreen, biotin-AF4 peptide binding to FLAG-AF9 | AID 651704 | inhibition, % at 10 µM | 0.47% of 350,000 active | P42568;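 active means every replicate reaching a set inhibition limit, whatever the replicate mean, cut at about 25% in these data; inconclusive means mean inhibition reaches that limit but some replicates miss it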
Target sequence (P42568 whole entry, looked up): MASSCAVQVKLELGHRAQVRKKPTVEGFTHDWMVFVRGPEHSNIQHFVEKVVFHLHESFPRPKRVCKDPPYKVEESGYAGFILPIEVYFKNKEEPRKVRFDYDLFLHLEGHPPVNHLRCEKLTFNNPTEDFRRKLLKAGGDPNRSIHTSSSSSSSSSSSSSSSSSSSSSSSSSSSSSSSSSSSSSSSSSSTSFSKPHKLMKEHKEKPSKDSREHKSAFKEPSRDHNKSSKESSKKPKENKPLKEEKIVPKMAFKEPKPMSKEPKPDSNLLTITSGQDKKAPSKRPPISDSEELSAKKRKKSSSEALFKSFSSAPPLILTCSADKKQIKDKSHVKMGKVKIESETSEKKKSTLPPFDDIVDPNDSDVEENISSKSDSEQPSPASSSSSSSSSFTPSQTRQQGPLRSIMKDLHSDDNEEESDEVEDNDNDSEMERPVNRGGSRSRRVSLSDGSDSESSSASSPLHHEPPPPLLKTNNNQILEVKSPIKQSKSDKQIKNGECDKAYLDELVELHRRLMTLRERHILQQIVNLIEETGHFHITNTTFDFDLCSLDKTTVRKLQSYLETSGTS
esBAF inh – inhibitors of esBAF chromatin remodeling in mouse ES cells | Bmi1-luciferase knock-in reporter, 24 h; 100% = twice the neutral-well signal | reporter increase, % at 12.5 µM | 2% of 350,000 active; in the data active means activation above about 40%; inconclusive means no clear call, values can overlap the other calls;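 further: a rise in the Bmi1 reporter signal indicates esBAF inhibition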
Wnt bcat act – activates Wnt/beta-catenin signaling in a reporter cell assay; activator, plate reader; activation, % at 9.35 µM; 1.2% of 300,000 active; in the data active means activation above about 30%, passing the limit was not always enough; inconclusive means no clear call, values can overlap the other calls
MITF act – increases MITF-driven TRPM1 promoter luciferase signal; activation, % at 12.5 µM; 0.75% of 300,000 active; AID 588334; SK-MEL-5 TRPM1-promoter luciferase, 24 h; % of positive control, neutral wells = 0;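 active means mean activation of at least 80% with every replicate also reaching 80%; inconclusive means mean reaches 80% but some replicate falls short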
HepG2 cytotox – kills or reduces viability of HepG2 cells. 30 tested, under 10 active. ATP luminescence, 72 h. activity change, negative = cytotoxicity, unspecified at 26 µM. shares compounds with rRNA inh HTS. AID 743480;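 active means compounds whose fitted half-maximal signal-loss concentration is at most twice their highest valid dose; inconclusive means flat curve with 30 to 70% signal loss, or poor fit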
AID977621 – growth inhibition of wild-type GFP E. coli, dose response, H69 mutant RFP, cherry-pick; shares compounds with rRNA inh HTS; E. coli wild-type GFP strain growth, fluorescence, 24 h; activity change, negative = inhibition at 50 µM; 1,900 tested, under 10 active;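 active means Wild-type ribosome reporter drop at least double the humanized mutant ribosome reporter drop, growth loss under a set limit; inconclusive means no clear call, values can overlap the other calls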;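 further: wild-type GFP and H69 mutant RFP strains grown together 50/50 in each well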
AID977628 – growth of wild-type and h24-humanized E. coli strains – h24 mutant RFP vs wild-type GFP, cherry-pick, dose response; 1,900 tested, under 10 active; AID 977628; E. coli WT GFP strain growth, fluorescence, 24 h; shares compounds with rRNA inh HTS; activity change, negative = inhibition at 50 µM;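 active means compound lowering the normal-ribosome reporter at least twice as much as the humanized-ribosome reporter, growth loss under a set limit; inconclusive means no clear call, values can overlap the other calls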;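 further: wild-type GFP and h24 humanized RFP strains co-cultured 1 to 1 per well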
Hits are given with their value; i = inactive; ? = inconclusive; nt = no result given. In the library only some 3.7% were active in any assay of this set; here they are far more common.

SMILES	rRNA inh HTS	AF4-AF9 inh	esBAF inh	Wnt bcat act	MITF act	AID977621	AID977628	others
CCN(CC(=O)Nc1ccc(OC)cc1)CC(=O)Nc1ccc(Br)cc1F	i	i	nt	i	i	nt	nt
C=CCNC(=O)c1ccc2c3n(nc2c1)-c1ccccc1CO3	i	i	i	i	i	nt	nt
CN(C(=O)c1cccc(NC(=O)Cc2cccc(NC(=O)C3CCN(C(=O)CCc4ccccc4)CC3)c2)c1)C1CC1	-38	i	i	i	i	nt	?
O=S1(=O)N[C@@H](Cc2ccccc2)COc2cc(N3CCC[C@H]3CO)ccc21	-16	i	nt	i	nt	nt	i
CCc1ccn2cc(-c3ccc4c(c3)OCO4)nc2c1	-26	i	nt	i	nt	i	nt
CCOC(=O)COc1c(C=O)cc(Br)cc1OC	nt	nt	i	nt	nt	nt	nt
C[C@@H]1CN([C@@H](C)CO)C(=O)c2cc(C#Cc3cccnc3)cnc2O[C@H]1CN(C)S(=O)(=O)c1ccccc1F	i	i	i	nt	nt	nt	nt
Cc1ccc(C)c(NC(=O)CSc2nc3nc(-c4cccs4)cc(C(F)(F)F)c3c(=O)[nH]2)c1	-20	i	i	i	i	nt	?	HepG2 cytotox=i
Cc1ccc(S(=O)(=O)n2nc(OC(=O)c3cccc(F)c3)cc2N)cc1	i	i	i	i	i	nt	nt
COc1ccccc1C1CCN(C(=O)c2ccco2)CC1	-23	i	i	i	i	i	?
Nc1ccc(C(=O)OCCCc2nc3cc4ccccc4cc3[nH]2)cc1	-17	i	i	i	i	i	i
O=S(=O)(NCc1ccc2c(c1)OCO2)c1ccc2c(c1)oc1ccccc12	-19	i	i	i	i	i	nt
COc1ccc(OC)c(N(CC(=O)Nc2ccccc2F)S(=O)(=O)c2ccccc2)c1	-24	i	i	i	i	i	nt
O=C(Cn1c(C(=O)NCc2ccco2)cc2sccc21)c1ccccc1	-23	i	i	i	i	i	?
Cn1c(CNC(=O)CNC(=O)c2ccc(F)cc2)cc(=O)n(C)c1=O	i	i	i	i	i	nt	nt
COc1ccc(-c2csc(C)n2)cc1Br	-29	i	i	i	i	i	i
C#CC(C)(C)NC(=O)c1ccc(-c2ccccc2F)cc1	-23	i	nt	i	i	i	i
CC(C)(Cc1ccccc1)/[N+]([O-])=C\c1ccccc1	i	i	i	i	i	nt	nt
C=CCN(CC=C)CC(O)Cn1c2ccccc2c2ccccc21 (stereo not given)	-21	i	nt	i	i	i	?
Cc1ccccc1-c1nc(CS(=O)(=O)CC(=O)N2CCCCC2)c(C)o1	-19	i	i	i	i	i	i
Cc1ccc2nc(SCC(=O)Nc3c(F)cccc3F)[nH]c2c1	-22	i	i	i	i	nt	?
COc1ccc(C2CC(=O)CCN2S(=O)(=O)c2ccc(C)cc2)cc1 (stereo not given)	-22	i	i	i	i	i	?
O=C(Nc1ccccc1Cl)c1ccc2c(c1)N(Cc1ccc(F)cc1)C(=O)CS2=O (stereo not given)	-23	i	i	i	i	i	nt
Cc1noc(C)c1CSc1ccccc1C(=O)OC(C)C(N)=O (stereo not given)	i	i	i	i	i	nt	nt
Cn1c(=O)c2c(-c3ccccc3)n(-c3ccccc3F)cc2n(C)c1=O	i	i	i	i	nt	nt	nt
SMILES	rRNA inh HTS	AF4-AF9 inh	esBAF inh	Wnt bcat act	MITF act	AID977621	AID977628	others
COCCNC(=O)c1cccc2c(-c3cccc(C(N)=O)c3)coc12	i	i	i	i	nt	nt	nt
COCCCNC(=S)N/N=C/c1ccc(OC)cc1	i	i	i	i	nt	nt	nt
O=C(COc1cccc2c1CCN(Cc1ccccc1F)C2=O)N1CCCCC1	-39	i	nt	i	i	nt	?
C=CCn1cccc(C(=O)Nc2ccc(OC)c(OC)c2)c1=O	i	i	nt	i	i	nt	nt
COC(=O)c1sccc1NC(=O)CC1C(=O)NCCN1C(=O)Nc1ccccc1 (stereo not given)	i	i	i	i	i	nt	nt
O=C(Cn1c(C(=O)NCC2CCCO2)cc2sccc21)c1ccccc1 (stereo not given)	nt	i	i	i	i	nt	nt
CCCOC(=O)c1ccc(NC(=O)c2nc3nc(C)cc(C)n3n2)cc1	-23	i	i	i	i	i	i
O=C(c1ccncc1)N1CC(=O)N2[C@@H](CO)[C@H](c3ccc(-c4ccccc4)cc3)[C@@H]2C1	i	i	nt	nt	nt	nt	nt
Cc1cccc(CN2C(=O)c3ccccc3Sc3ccc(C(=O)NCCN4CCOCC4)cc32)c1	-47	i	i	i	i	i	nt
CCS(=O)(=O)N[C@@H]1CC[C@@H](CC(=O)N2CCCCC2)O[C@@H]1CO	i	i	i	nt	nt	nt	nt
CN(C(=O)CN1C(=O)NC2(CCc3ccccc32)C1=O)C1CCS(=O)(=O)C1 (stereo not given)	i	i	i	i	i	nt	nt
Cc1ccc(S(=O)(=O)N2CCCCC2)cc1NC(=O)C1COc2ccccc2O1 (stereo not given)	i	i	i	i	nt	nt	nt
COc1ccc(-c2nc(NC(C)=O)sc2-c2ccccc2)cc1	-18	i	nt	i	i	i	nt
O=C(Nc1ccc2c(c1)[C@@H]1C[C@H](CC(=O)N3CCCCC3)O[C@H](CO)[C@@H]1O2)C1CCOCC1	i	i	i	nt	nt	nt	nt
COc1ccc(C)c2sc(N(CCN(C)C)C(=O)c3ccc(S(=O)(=O)N(C)c4ccccc4)cc3)nc12	-12	i	i	nt	nt	nt	i
CC(CCC(=O)O)C1CC[C@@]2(C)C3C(=O)CC4C(C)(C)C(O)CC[C@]4(C)C3C(=O)C[C@]12C (stereo not given in full)	-22	i	i	i	i	i	nt
CO[C@@H]1CN(C)C(=O)c2cc(NS(=O)(=O)Cc3ccccc3)ccc2OC[C@@H](C)NC[C@@H]1C	i	i	i	nt	nt	nt	nt
Cc1ccc(C)c(Cn2ncc3ccccc32)c1	i	i	i	i	i	nt	nt
CC(C)Oc1cccc(C(=O)C2CCCN(Cc3ccc4nonc4c3)C2)c1 (stereo not given)	-29	i	nt	i	i	?	nt
CSCCC(NC(=O)c1ccccc1Cl)C(=O)NCC(c1ccco1)N1CCCCC1 (stereo not given)	i	i	i	i	i	nt	nt
N#CCC(=O)N/N=C/c1ccc(OCc2ccccc2)cc1	i	i	i	i	i	nt	nt
COc1cc(SC)ccc1C(=O)N(Cc1ccccc1)c1ccccn1	-19	nt	nt	i	nt	i	i
O=C(NCCO)c1cccc2c1C(=O)c1ccccc1-2	nt	nt	nt	nt	i	nt	nt
O=[N+]([O-])c1cccc(COc2ccc(CN3CCOCC3)cc2)c1	-17	i	i	i	111	i	i
